GLS inh – glutaminase GLS (human) inhibition; GLS enzymatic activity, qHTS titration; Potency, µM (highest dose often 45.5 µM), inactives show top-dose activity change, negative = inhibition, actives largely listed as inhibitors; 410,000 compounds, 0.21% hits; AID 624170; further: on the % scale 0 is the no-effect control and ±100 the full control effect
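Assay buffer: 45 mM KH2PO4 pH 8.2, 0.02% Tween-20. hKGA acts on L-glutamine (1 mM solution added); product glutamate is reported by an oxidase/peroxidase Amplex Red coupling, with fluorescence taken at baseline and 30 min.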
Glioma ERSR ind – inducers of ER stress response in human glioma cells; AID 602332; Potency, µM, for the others: at the highest dose activation, hits mostly activators; U87-MG GRP78 promoter luciferase reporter, 16 h; 420,000 compounds, 0.02% hits; further: series mostly up to about 76 µM; % of control where 0% means no effect; nearly all actives have a fitted effect of over 35% in size
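ERSR induction read as luciferase luminescence (Bright-Glo, 10 min at room temperature) in stably transfected human U87-MG glioma cells exposed to compounds for 16 h, using GRP78 as sensor.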
ALOX12 inh – inhibitors of human 12S-lipoxygenase ALOX12; P18054; Potency, µM (top dose mostly 108 µM), inactives show at the highest dose activity change, negative = inhibition, hits mostly inhibitors; purified 12hLO, xylenol orange hydroperoxide absorbance; 580,000 compounds, 1.1% hits; further: on the % scale 0 is the no-effect control and ±100 the full control effect
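Purified human 12hLO (150 nM final) in 25 mM Hepes, 0.01% Triton X-100, pH 7.0 was preincubated 15 min at room temperature with compound. Then 40 uM arachidonic acid was added, 30 min. Hydroperoxide was read by Fe-XO absorbance ratio 573/405 nm.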
GLP1R inv ag – inverse agonists of human GLP-1 receptor; HEK293 GLP-1R CRE-luciferase, luminescence, 24 h; GLP-1R form is constitutively active; Potency, µM (highest dose often 38.3 µM), without a hit: at the top dose activity change, negative = inhibition, most hits filed as inhibitors; 410,000 compounds, 1.6% hits; AID 624417; further: on the % scale 0 is the no-effect control and ±100 the full control effect; nearly all actives have a fitted effect of over 55% in size
Target sequence (P43220 whole entry, looked up): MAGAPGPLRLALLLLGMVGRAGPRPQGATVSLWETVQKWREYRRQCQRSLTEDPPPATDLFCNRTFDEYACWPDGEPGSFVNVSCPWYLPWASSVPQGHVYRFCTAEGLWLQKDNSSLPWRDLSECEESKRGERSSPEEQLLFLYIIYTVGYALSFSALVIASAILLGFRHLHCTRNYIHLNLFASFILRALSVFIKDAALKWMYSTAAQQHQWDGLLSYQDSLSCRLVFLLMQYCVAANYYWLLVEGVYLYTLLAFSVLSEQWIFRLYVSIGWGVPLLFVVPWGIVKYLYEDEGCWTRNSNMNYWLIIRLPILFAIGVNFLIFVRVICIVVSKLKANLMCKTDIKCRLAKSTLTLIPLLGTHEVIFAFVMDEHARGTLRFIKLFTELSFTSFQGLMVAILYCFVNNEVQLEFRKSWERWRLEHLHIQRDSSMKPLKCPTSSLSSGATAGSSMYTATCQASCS
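GLP-1R inverse agonism mode: basal reporter luminescence in engineered HEK293 cells measured after one day of compound exposure at 37 deg C, with a 12 min room-temperature detection step.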
GLP-1R agonist – GLP-1 receptor (human) agonism; P43220; HEK293 GLP-1R CRE-luciferase, luminescence, 4-6 h; cells express a hypersensitive GLP-1R form; Potency, µM (titrated, usually from 45.6 µM), without a hit: at the highest dose activation, hits mostly activators; 380,000 compounds, 0.007% hits; AID 624172; further: % of control where 0% means no effect
PTHR1 ag – agonists of human PTHR1 parathyroid hormone receptor; Q03431; HEK293 GP2 PTHR1 cells, GloSensor cAMP luminescence, 1 h; Potency, µM (highest dose often 115 µM), for the others: top-dose activation, usual class: activators; 410,000 compounds, 0.075% hits; further: nearly all actives have a fitted effect of over 55% in size
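HEK-293-derived GP2 cells expressing PTHR1 and a GloSensor cAMP reporter, 3,000/well, plated overnight, given luciferin plus IBMX (each 0.5 mM as added) for 1 h at 37 °C, then compound for 1 h at 37 °C. Luminescence was read after 15 min at room temperature.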
* hit, by the source's call; i = inactive; ? = inconclusive; · = not tested or not shown; ! = a repeat was not active; [ ] = remark or other dose. An excerpt weighted towards active compounds, which were near 2.3% of everything screened. The call rests on the fitted dose curve; in most records, active means well fitted curve in the direction sought with a large enough effect; inconclusive means small, poorly fitted or top-dose-only effect, or another doubt; inactive means no such curve, though single readings can be large; an effect the other way counts as inactive or inconclusive. Potency means the concentration at half of the fitted maximal effect.

SMILES	GLS inh	Glioma ERSR ind	ALOX12 inh	GLP1R inv ag	GLP-1R agonist	PTHR1 ag
COc1ccc(C(C[N+](=O)[O-])c2c(-c3ccccc3)cc3ccccn23)c(OC)c1 (configuration not stated)	-5%	?	1.6µM*	?	-2%	-54%
NC1=NC[C@@H](Cc2ccc(O)cc2)N1CCC12CC3CC(CC(C3)C1)C2	3%	0%	?	8.9µM*	12%	-25%
CCC(C)NC(=O)c1ccccc1NC(=O)C1CCN(S(=O)(=O)Cc2ccc(C)cc2)CC1 (configuration not stated)	·	·	6%	·	·	·
C=CCN1C(=O)/C(=C/c2ccc(-c3ccc(F)cc3)o2)SC1=S	4%	-1%	45µM*	10%	-3%	-10%
CC1(C(=O)NCc2ccccc2)Cc2c(-c3ccc4c(c3)OCO4)ccnc2O1 (configuration not stated)	1%	-5%	7%	2.8µM*	10%	i
CCOC(=O)C1CCN(C(=O)CSc2nnc(Nc3ccc(C)cc3C)s2)CC1	·	·	74%	·	·	·
COc1ccnc2c1c(=O)n(Cc1ccc(Cl)cc1Cl)c(=O)n2C	11µM*	-2%	3%	-10%	8%	-20%
NC(=O)c1cccc(OCc2coc(-c3cccc(F)c3)n2)c1	·	·	7%	·	·	·
CN(C)CCCN(C(=O)COc1ccc(Cl)cc1)c1nc2c(F)cccc2s1	7%	-6%	40µM*!	3%	-1%	-1%
COc1cccc(C(C)(O)c2nc(-c3cccs3)cs2)c1 (configuration not stated)	-1%	-4%	4.5µM*	?	-6%	i
CCOc1ccc(/C=C/C(=O)c2ccc(Cl)cc2)cc1	·	·	2%	·	·	·
CCc1cccc(CC)c1NC(=S)NC(C)c1ccccc1 (configuration not stated)	1%	-3%	40µM*	?	-2%	i
COc1cc(OC)c(NS(=O)(=O)c2cc(C(=O)N3CCCCCC3)ccc2C)cc1Cl	·	·	1%	·	·	·
CCOc1cc(CNCc2ccncc2)cc(Br)c1OCc1ccccc1F	-3%	-6%	?	11µM*	7%	-18%[57.5 µM]
CCNC(=O)CC1C(=O)N(CC)C(=S)N1NC(=O)c1ccc(Cl)cc1 (configuration not stated)	-6%	-4%	-16%	14%	-8%	10%[57.5 µM]
COc1ccc(C(=O)c2nc3c(n2O)CCCC3)cc1OC	5%	-5%	8.9µM*	1%	-4%	-28%
O=C1/C(=C/c2ccco2)CCC1C1CCCC1 (configuration not stated)	-2%	1%	-16%	3%	5%	-26%
Cc1c(C2=CCN(S(=O)(=O)c3ccc(Br)cc3)CC2)c2ccccc2n1CC(=O)N1CCCC1	-5%	-1%	-17%	-6%	·	-35%
Cc1cccc(NC(=O)c2cc(S(=O)(=O)c3ccccc3)ccc2Cl)c1	9%	-2%	281%	8.9µM*	-20%	-16%[57.5 µM]
CC(C)(C)NC(=O)C(c1ccc(O)cc1)N(C(=O)Cn1nnc(-c2ccc(F)cc2)n1)c1ccccc1F (configuration not stated)	-5%	-6%	-26%	8.9µM*	-5%	-21%
COc1ccc(-c2c(C#N)c(N)nc3c2c(=O)n(C)c(=O)n3C)cc1	6%	-6%	52%	22%	4%	i
O=C(O)c1ccccc1NS(=O)(=O)c1ccc(N/N=C/c2c(-c3ccccc3)[nH]c3ccccc23)c([N+](=O)[O-])c1	·	·	13µM*	·	·	·
COc1ccc(CN2CCC[C@]3(N[C@H](c4ccc(C(F)(F)F)cc4)[C@@H]4C(=O)N(Cc5ccccc5)C(=O)[C@@H]43)C2=O)cc1	12%	-6%	?	8.9µM*	-2%	-25%
O=C(CN1CCN(C(=O)c2ccc(OCC(F)(F)F)nc2)CC1)Nc1ccccc1Cl	·	·	1%	·	·	·
CCN1CCCC(Sc2nc3c([nH]2)c(=S)n(C)c(=O)n3C)C1 (configuration not stated)	8%	-6%	0%	4.5µM*	0%	?
SMILES	GLS inh	Glioma ERSR ind	ALOX12 inh	GLP1R inv ag	GLP-1R agonist	PTHR1 ag
COc1ccc(NC(=O)c2noc3c2CC(C)CC3)c(OC)c1 (configuration not stated)	·	·	-36%	·	·	·
COc1ccc(OC)c(C2CCCN2CC(=O)N2CCN(c3cccc(C)c3)CC2)c1 (configuration not stated)	·	·	0%	·	·	·
Cc1ccc(NNC(=O)c2cc(C)on2)c(C)c1	-12%	-4%	?	?	-1%	i
CCOC(=O)C1=CN(Cc2cccc(F)c2)S(=O)(=O)NC1c1cccc(OC)c1 (configuration not stated)	1%	-2%	4%	-29%	-2%	-21%
CC(C)NC(=O)c1ccc(-n2c(-c3ccccc3)cc3c2CCCCC3)cc1	5%	0%	-10%	8%	·	?
COc1ccc(Cl)cc1NC(=O)COc1ccccc1F	·	·	13%	·	·	·
O=C(NCC1CCN(C2CC2)C1)Nc1ccc(Cl)cc1 (configuration not stated)	·	·	5%	·	·	·
COc1ccc(COC(=O)c2ccc(Cl)c(S(=O)(=O)N3CC(C)OC(C)C3)c2)cc1 (configuration not stated)	-1%	-3%	2%	8.9µM*	4%	-32%
O=C1NN(c2ccccc2)C(=O)/C1=C/c1ccc(Sc2ccc(Cl)cc2)o1	-19%	-3%	16µM*	?	-9%	-4%
CC1CCC(C(C)C)C(OC(=O)COC(=O)c2cccn2C)C1 (configuration not stated)	8%	-2%	11%	10µM*	3%	i
Cc1cc(NS(=O)(=O)c2ccc(NC(=O)Nc3ccccc3)cc2)no1	5%	-4%	7%	0%	0%	-8%
COC(=O)c1ccc(NC(=S)NC2CC3CCC2C3)cc1 (configuration not stated)	-4%	0%	?	10µM*	-4%	-24%
O=c1oc2cc(OS(=O)(=O)c3ccccc3)ccc2cc1-c1ccccc1	·	·	11%	·	·	·
Cn1nc(C(=O)N2CCOCC2)cc1C(=O)Nc1cccc(F)c1	·	·	2%	·	·	·
CCc1ccc(NCc2cc3cc4c(cc3n(CC(=O)Nc3cccc(OC)c3)c2=O)OCO4)cc1	10µM*	-2%	129%	5%	-2%	-2%
C=C(C)CNC(=S)N/N=C(\C)c1ccc(OC)cc1	5%	0%	?	5.6µM*	-1%	-10%
COc1ccc(Cl)cc1NC(=O)CN(C)C(=O)c1ccc(C)s1	-1%	-5%	1%	5.6µM*	15%	i
N#CCC(=O)N/N=C/c1cn(Cc2ccc(Cl)c(Cl)c2)c2ccccc12	1%	-4%	111%	1.3µM*	6%	-2%
O=C(NC(Cc1c[nH]c2ccccc12)C(=O)O)OCC1c2ccccc2-c2ccccc21 (configuration not stated)	4%	3%	35µM*	10%	-3%	i

Screens (PubChem)
